ST2 inh = inhibitors of human ST2 (IL1RL1) binding to IL-33, primary screen, biochemical, AlphaLISA; AlphaLISA ST2-Fc/biotin-IL-33 interaction, 1 h; inhibition, % for hits at 17 µM; 2.3% of 78,000 active; in the data active means inhibition above about 30%
Target sequence (Q01638 whole entry, looked up): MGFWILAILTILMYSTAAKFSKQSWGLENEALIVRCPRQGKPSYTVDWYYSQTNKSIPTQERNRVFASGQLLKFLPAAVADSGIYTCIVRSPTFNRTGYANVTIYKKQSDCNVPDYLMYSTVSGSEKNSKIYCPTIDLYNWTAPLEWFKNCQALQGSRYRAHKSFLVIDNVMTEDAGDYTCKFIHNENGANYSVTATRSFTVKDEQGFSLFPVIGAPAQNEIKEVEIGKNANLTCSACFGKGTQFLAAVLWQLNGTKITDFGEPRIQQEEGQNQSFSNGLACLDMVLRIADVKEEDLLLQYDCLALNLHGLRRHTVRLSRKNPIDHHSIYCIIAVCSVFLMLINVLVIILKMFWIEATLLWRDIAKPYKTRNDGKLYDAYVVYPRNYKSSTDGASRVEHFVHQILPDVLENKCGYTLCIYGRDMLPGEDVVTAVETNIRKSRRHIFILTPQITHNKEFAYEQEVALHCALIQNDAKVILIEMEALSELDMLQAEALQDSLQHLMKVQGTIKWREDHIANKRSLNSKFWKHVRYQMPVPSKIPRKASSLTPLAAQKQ
Hits are given with their value; n = inactive; ! = not active in a repeat. Many of the other results were omitted from the sample, so hits are more common in it than they were.

SMILES	ST2 inh
COc1ccc(Nc2cc(C)nc(Nc3ccc(NC(=O)c4ccccc4OC)cc3)n2)cc1	39%
Cc1c(N=Cc2cc([N+](=O)[O-])ccc2N2CCCCC2)c(=O)n(-c2ccccc2)n1C	44%
Cc1ccncc1-c1cccc2ccnn12	n
CC(C)Cc1noc(C2CCCN(C(=O)c3cc(C(C)C)on3)C2)n1 (stereo not drawn)	n
O=C(Nc1ccc(O)c(-c2nc3ccccc3o2)c1)c1cccc(Cl)c1Cl	n
CCOc1ccccc1N1CCN(Cc2ccc(OC)c(O)c2)CC1	n
Cc1cc(Nc2ccccc2)nc(Nc2ccc(NC(=O)c3ccc(F)cc3)cc2)n1	n
COc1ccc(OCc2ccccc2F)c(/C=C2\C(=O)NN(c3ccccc3)C2=O)c1	35%
CCc1ccc(-c2nc(CSCC(=O)N3CCN(C)CC3)c(C)o2)cc1	n
Cc1ccc2nc(-c3cccc(N=Cc4cccc([N+](=O)[O-])c4O)c3)oc2c1	n
CN(C)c1ccc(/C=C2\N=C(c3ccccc3Br)OC2=O)cc1	41.0%
O=C(O)c1ccc(S(=O)(=O)N2CCCC2)cc1	35%
O=C(Nc1nc(-c2cccs2)cs1)c1ccc(Br)cc1	n
O=C1NC(=Nc2ccccc2Cl)S/C1=C/c1ccc([N+](=O)[O-])cc1	31.0%
O=C(CNS(=O)(=O)c1ccc(Br)s1)NCc1cccnc1	n
COC(=O)[C@]1(O)C[C@@H](O)[C@@H](O)[C@H](OC(=O)/C=C/c2ccc(O)c(O)c2)C1	n
CC(C)Oc1cccc(C(=O)C2CCCN(C(=O)NC(C)(C)C)C2)c1 (stereo not drawn)	n
COc1ccc(C2=C/C(=C\c3ccc(C)o3)C(=O)O2)cc1	n
CC1=C(C(=O)Nc2ccc(C)cc2C)C(c2cccs2)n2nnnc2N1 (stereo not drawn)	n
CNC(=O)c1cc(-c2c(F)cccc2OC)ccc1Cl	n
NC(=O)c1cccnc1N1C[C@H]2OC(=O)N(CCc3ccc(F)cc3)[C@H]2C1	n
O=C(c1cc(COc2ccc3c(c2)OCO3)[nH]n1)N1CCN(CC2CC2)CC1	n
O=C1N=c2ccc(Br)cc2=C1c1sc(=O)[nH]c1O	n
COc1ccc(C)cc1NS(=O)(=O)c1ccc(OC)c(OC)c1	n
Cc1ccc(S(=O)(=O)N2CCSC2c2ccccc2Cl)c(C)c1 (stereo not drawn)	n
SMILES	ST2 inh
COc1ccc(N(C(C)C(=O)Nc2ccccc2C(=O)NC2CCCCC2)S(C)(=O)=O)cc1 (stereo not drawn)	n
COc1ccccc1N1C(=O)CC(N2CCN(c3ccc(F)cc3)CC2)C1=O (stereo not drawn)	n
CC(=O)N1CCN(c2ccc([N+](=O)[O-])c(NC(C)C34CC5CC(CC(C5)C3)C4)c2)CC1 (stereo not drawn)	n
O=C(C1CC1)N1CCc2cc(S(=O)(=O)NCc3cccnc3)ccc21	n
CC(Oc1ccccc1)C(=O)Nc1c(C(=O)Nc2ccc(F)cc2)oc2ccccc12 (stereo not drawn)	n
O=C(NC[C@H]1O[C@@H](CO)[C@@H](O)[C@H]1N1CCN(c2ccccc2)CC1)c1ccc(C(F)(F)F)cc1	n
COc1ccc(C(=O)Nc2ccc(N3CCC(NC(C)c4cccs4)CC3)cc2)cc1 (stereo not drawn)	n
O=C(NC1C[C@@H]1c1ccccc1)[C@@H]1CC1c1ccccc1 (stereo partly drawn)	n
CC(=O)Nc1ccc(NC(=O)c2cc(I)ccc2Cl)cc1	n
CCC(C)OC(=O)C1=C(C)NC(=O)NC1c1ccccc1OC(C)C (stereo not drawn)	n
CN(C(=O)C1CCC(CNS(=O)(=O)c2cccc3nsnc23)CC1)C1CCCCC1 (stereo not drawn)	n
COc1cc(C(=O)Nc2cc(Cl)ccc2OCc2cc(=O)n3oc(C)cc3n2)cc(OC)c1OC	n
O=C(O)Cc1c[nH]c2ccc(O)cc12	41%!
Cc1ccc(S(=O)(=O)N=C2C=C(Nc3cccc(C(=O)O)c3)C(=O)c3ccccc32)cc1	53%
CCC(Oc1ccc2c(c1)C(=O)CC(C)(C)O2)C(=O)N1CCC(C)CC1 (stereo not drawn)	n
COc1cc(Br)cc(/C=C2\Sc3ccccc3C2=O)c1O	60%
COc1ccccc1Nc1cc(C)nc2ccccc12	n
[N-]=C=C1C(=O)N(CCc2ccccc2)C(=O)[C@H]([n+]2ccccc2)[C@H]1c1ccc(Cl)cc1	34.0%
CN(C)c1oc(COc2ccc(Cl)cc2Cl)nc1S(=O)(=O)c1ccccc1	36%
Cc1nc2ccccc2c(=O)[nH]1	n
CCC(C)C1N=C2c3ccccc3N=C(SCC(=O)Nc3cc(C)[nH]n3)N2C1=O (stereo not drawn)	n
O=C(c1ccc2c(c1)C1C=CCC1C(c1ccc([N+](=O)[O-])cc1)N2)N1CCCC1 (stereo not drawn)	40.0%
CC(C)NC(=O)c1cc(=O)[nH]c2ccc(S(=O)(=O)N3CCCC3)cc12	n
CC(C)Cc1cc(C(=O)N(C)Cc2cccs2)on1	n
O=c1[nH]c(CN2CCCC2)nc2c1C1(CCCC1)Cc1ccccc1-2	n
CCCCOc1ccc(/C=c2\sc3nc(=O)c(C)nn3c2=O)cc1	n

Assay outcomes as filed in PubChem BioAssay.
